Measurements as given in PubChem BioAssay AID1159580 (chemical genetic matrix, 2015).
The whole screen tested about 5,500 compounds, of which about 2,000 (36%) were called active. Inconclusive results (about 18%) are left out. Rule as the data show it: active = normalized growth mostly below about 0.91 (no sharp cut-off); inconclusive = no clear call, values can overlap the other calls; inactive = mostly above about 0.92. The list shows a part of the results.

Assay: chemical genetic growth profiling, strain panel (AID 1159580);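 also: tested at 20 µM; growth read once vehicle control cultures reached saturation at 30 °C; 1 = growth at the plate median or of vehicle wells; lower values mean less growth of the strain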
Settings: growth OD
[1] = S. cerevisiae deletion strains, locus YAL013W, strain DEP1, stronger effect = lower value
[2] = S. cerevisiae deletion strains, locus YBR229C, strain ROT2, stronger effect = lower value
[3] = S. cerevisiae deletion strains, locus YDL101C, strain DUN1, stronger effect = lower value
[4] = S. cerevisiae deletion strains, locus YDR150W, strain NUM1, stronger effect = lower value
[5] = S. cerevisiae deletion strains, locus YEL061C, strain CIN8, stronger effect = lower value
[6] = S. cerevisiae deletion strains, locus YGR078C, strain PAC10, stronger effect = lower value
[7] = S. cerevisiae deletion strains, locus YHR030C, strain SLT2, stronger effect = lower value
[8] = S. cerevisiae deletion strains, locus YJR043C, strain POL32, stronger effect = lower value
[9] = S. cerevisiae deletion strains, locus YJR075W, strain HOC1, stronger effect = lower value
[10] = S. cerevisiae deletion strains, locus YLR039C, strain RIC1, stronger effect = lower value
[11] = S. cerevisiae deletion strains, locus YLR262C, strain YPT6, stronger effect = lower value
[12] = S. cerevisiae deletion strains, locus YMR263W, strain SAP30, stronger effect = lower value
[13] = S. cerevisiae deletion strains, locus YMR307W, strain GAS1, stronger effect = lower value
[14] = S. cerevisiae deletion strains, locus YNL153C, strain GIM3, stronger effect = lower value
[15] = S. cerevisiae deletion strains, locus YNL322C, strain KRE1, stronger effect = lower value
[16] = S. cerevisiae deletion strains, locus YOL006C, strain TOP1, stronger effect = lower value
[17] = S. cerevisiae deletion strains, locus YPL055C, strain LGE1, stronger effect = lower value
[18] = S. cerevisiae deletion strains, locus YPL241C, strain CIN2, stronger effect = lower value

Measured: normalized growth

Cc1oc(S(=O)(=O)N(C)C)cc1C(=O)O
inactive: [1] 1.03 | [2] 1 | [3] 0.952 | [4] 1 | [5] 1.02 | [6] 1.01 | [7] 1.06 | S. cerevisiae deletion strains, locus YHR087W, strain rtc3, stronger effect = lower value 1.03 | S. cerevisiae deletion strains, locus YJL187C, strain SWE1, stronger effect = lower value 0.997 | [8] 0.987 | [9] 1 | [10] 1.07 | S. cerevisiae deletion strains, locus YLR058C, strain SHM2 (second series), stronger effect = lower value 1 | S. cerevisiae deletion strains, locus YLR085C, strain ARP6, stronger effect = lower value 1.08 | [11] 1.01 | S. cerevisiae deletion strains, locus YML094W, strain GIM5, stronger effect = lower value 1.06 | S. cerevisiae deletion strains, locus YMR219W, strain ESC1, stronger effect = lower value 1.01 | [12] 0.985 | [13] 0.976 | [14] 1.01 | S. cerevisiae deletion strains, locus YNL298W, strain CLA4 (second series), stronger effect = lower value 1 | [15] 1 | S. cerevisiae deletion strains, locus YNR030W, strain Alg12, stronger effect = lower value 1.02 | [16] 1.06 | [17] 1.08 | [18] 1.09 | S. cerevisiae deletion strains, locus YPR135W, strain CTF4, stronger effect = lower value 1.34

O=C(CCCCCCCCCCCCC1CCCC1)Nc1ccc(S(=O)(=O)c2ccc(NC(=O)CCCCCCCCCCCCC3CCCC3)cc2)cc1
inactive: [1] 1.01 | S. cerevisiae deletion strains, locus YBR021W, strain FUR4, stronger effect = lower value 1.04 | [2] 1.02 | S. cerevisiae deletion strains, locus YCL029C, strain bik1, stronger effect = lower value 0.992 | S. cerevisiae deletion strains, locus YDL035C, strain GPR1, stronger effect = lower value 1.02 | S. cerevisiae deletion strains, locus YDL074C, strain BRE1, stronger effect = lower value 1.07 | [3] 1.03 | S. cerevisiae deletion strains, locus YDL134C, strain PPH21, stronger effect = lower value 1.03 | S. cerevisiae deletion strains, locus YDL185W, strain tfp1, stronger effect = lower value 1.01 | S. cerevisiae deletion strains, locus YDL192W, strain arf1, stronger effect = lower value 0.997 | S. cerevisiae deletion strains, locus YDR101C, strain arx1, stronger effect = lower value 0.989 | [4] 1.02 | S. cerevisiae deletion strains, locus YDR162C, strain NBP2, stronger effect = lower value 1.03 | S. cerevisiae deletion strains, locus YDR318W, strain mcm21, stronger effect = lower value 0.989 | S. cerevisiae deletion strains, locus YDR388W, stronger effect = lower value 0.983 | S. cerevisiae deletion strains, locus YDR502C, strain sam2, stronger effect = lower value 1 | [5] 1.02 | S. cerevisiae deletion strains, locus YER110C, stronger effect = lower value 0.99 | S. cerevisiae deletion strains, locus YER155C, strain BEM2, stronger effect = lower value 1.02 | S. cerevisiae deletion strains, locus YER167W, strain BCK2, stronger effect = lower value 1.03 | S. cerevisiae deletion strains, locus YGL078C, strain dbp3, stronger effect = lower value 0.992 | S. cerevisiae deletion strains, locus YGL086W, strain mad1, stronger effect = lower value 1 | S. cerevisiae deletion strains, locus YGL248W, strain PDE1, stronger effect = lower value 1.03 | [6] 1.03 | S. cerevisiae deletion strains, locus YGR135W, strain pre9, stronger effect = lower value 1.01 | S. cerevisiae deletion strains, locus YGR229C, strain SMI1, stronger effect = lower value 1.03 | S. cerevisiae deletion strains, locus YGR252W, strain gcn5, stronger effect = lower value 0.984 | [7] 1.02 | S. cerevisiae deletion strains, locus YHR079C, strain IRE1 (second series), stronger effect = lower value 0.99 | S. cerevisiae deletion strains, locus YHR094C, strain hxt1, stronger effect = lower value 0.996 | S. cerevisiae deletion strains, locus YHR129C, strain ARP1, stronger effect = lower value 1.02 | S. cerevisiae deletion strains, locus YHR200W, strain rpn10, stronger effect = lower value 0.998 | S. cerevisiae deletion strains, locus YIL066C, strain RNR3, stronger effect = lower value 1.02 | S. cerevisiae deletion strains, locus YIL073C, strain SPO22, stronger effect = lower value 0.99 | S. cerevisiae deletion strains, locus YIL125W, strain kgd1, stronger effect = lower value 1 | S. cerevisiae deletion strains, locus YIR030C, strain dcg1, stronger effect = lower value 0.99 | S. cerevisiae deletion strains, locus YJL095W, strain BCK1, stronger effect = lower value 1.04 | S. cerevisiae deletion strains, locus YJL134W, strain LCB3, stronger effect = lower value 1.02 | S. cerevisiae deletion strains, locus YJL168C, strain set2, stronger effect = lower value 1 | S. cerevisiae deletion strains, locus YJL187C, strain SWE1 (second series), stronger effect = lower value 1.02 | [8] 1.03 | [9] 1.03 | S. cerevisiae deletion strains, locus YKL009W, strain mrt4, stronger effect = lower value 0.991 | S. cerevisiae deletion strains, locus YKL068W, stronger effect = lower value 1 | S. cerevisiae deletion strains, locus YKL085W, strain MDH1 (second series), stronger effect = lower value 1 | S. cerevisiae deletion strains, locus YKL085W, strain MDH1, stronger effect = lower value 1 | S. cerevisiae deletion strains, locus YKL190W, strain CNB1, stronger effect = lower value 1.02 | S. cerevisiae deletion strains, locus YKR001C, strain vps1, stronger effect = lower value 0.991 | [10] 1.04 | S. cerevisiae deletion strains, locus YLR058C, strain SHM2, stronger effect = lower value 1.02 | S. cerevisiae deletion strains, locus YLR102C, strain apc9, stronger effect = lower value 0.989 | [11] 1.03 | S. cerevisiae deletion strains, locus YLR268W, strain sec22, stronger effect = lower value 0.997 | S. cerevisiae deletion strains, locus YLR330W, strain CHS5, stronger effect = lower value 1.02 | S. cerevisiae deletion strains, locus YLR342W, strain FKS1 (second series), stronger effect = lower value 1.03 | S. cerevisiae deletion strains, locus YLR371W, strain rom2, stronger effect = lower value 1 | S. cerevisiae deletion strains, locus YLR418C, strain cdc73, stronger effect = lower value 1 | S. cerevisiae deletion strains, locus YML016C, strain PPZ1, stronger effect = lower value 1.03 | S. cerevisiae deletion strains, locus YML032C, strain rad52, stronger effect = lower value 1 | S. cerevisiae deletion strains, locus YML124C, strain tub3, stronger effect = lower value 0.99 | S. cerevisiae deletion strains, locus YMR078C, strain ctf18, stronger effect = lower value 0.988 | S. cerevisiae deletion strains, locus YMR223W, strain ubp8, stronger effect = lower value 0.989 | [12] 1.04 | [13] 0.981 | S. cerevisiae deletion strains, locus YNL067W, strain RPL9B, stronger effect = lower value 1.04 | S. cerevisiae deletion strains, locus YNL128W, strain TEP1, stronger effect = lower value 1.04 | [14] 1.02 | S. cerevisiae deletion strains, locus YNL233W, strain BNI4, stronger effect = lower value 1.03 | S. cerevisiae deletion strains, locus YNL250W, strain rad50, stronger effect = lower value 1 | S. cerevisiae deletion strains, locus YNL271C, strain bni1, stronger effect = lower value 0.998 | S. cerevisiae deletion strains, locus YNL298W, strain CLA4, stronger effect = lower value 1.01 | S. cerevisiae deletion strains, locus YNL307C, strain MCK1, stronger effect = lower value 0.99 | [15] 1.02 | S. cerevisiae deletion strains, locus YNR052C, strain pop2, stronger effect = lower value 0.993 | [16] 1.14 | S. cerevisiae deletion strains, locus YOL012C, strain htz1 0.857 | S. cerevisiae deletion strains, locus YOL147C, strain pex11, stronger effect = lower value 0.992 | S. cerevisiae deletion strains, locus YOR061W, strain CKA2, stronger effect = lower value 1.02 | S. cerevisiae deletion strains, locus YOR069W, strain VPS5, stronger effect = lower value 1.01 | S. cerevisiae deletion strains, locus YOR136W, strain idh2, stronger effect = lower value 0.994 | S. cerevisiae deletion strains, locus YOR144C, strain elg1, stronger effect = lower value 0.993 | S. cerevisiae deletion strains, locus YOR184W, strain ser1, stronger effect = lower value 0.99 | S. cerevisiae deletion strains, locus YOR316C, strain cot1, stronger effect = lower value 0.998 | [17] 1.05 | [18] 1.01 | S. cerevisiae deletion strains, locus YPR119W, strain clb2, stronger effect = lower value 0.984 | S. cerevisiae deletion strains, locus YPR141C, strain kar3, stronger effect = lower value 0.996 | S. cerevisiae deletion strains, locus YPR163C, strain tif3, stronger effect = lower value 0.993 | S. cerevisiae deletion strains, locus YPR167C, strain met16, stronger effect = lower value 0.997 | S. cerevisiae deletion strains, strain wtn01, stronger effect = lower value 0.997 | S. cerevisiae strains, strain wild type, stronger effect = lower value 1.01
